GRP78 ERSR act – inducers of ER stress response in human glioma cells. Potency, µM, for inactives: top-dose activation, usual class: activators. hit rate 0.02% among 420,000. AID 602332. U87-MG GRP78 promoter luciferase reporter, 16 h; further: series mostly up to about 76 µM; % of control where 0% means no effect; nearly all actives have a fitted effect of over 35% in size
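Stably transfected U87-MG human glioma cells carrying a GRP78-based luminescent sensor were seeded at 1000 cells/well, pin-dosed with compounds and incubated 16 h. Luciferase reagent was then added, and end-point luminescence was read after 10 min at room temperature.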
aSyn yeast inh – rescues yeast growth from alpha-synuclein toxicity | Yeast expressing alpha-synuclein, growth rescue, BacTiter-Glo, 24 h | Potency, µM (top dose mostly 46.1 µM), without a hit: at the top dose growth rescue (activation), usual class: activators | hit rate 0.14% among 370,000 | AID 652106; further: % of control where 0% means no effect; nearly all actives have a fitted effect of over 65% in size
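Screening used galactose-induced yeast with toxic alpha-synuclein levels, exposed to compound for 24 hr at 30 deg C. Cell growth, read with BacTiter-Glo luminescence, gave the measured signal.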
MBNL1 CUG block – blocks human MBNL1 binding to CUG repeat RNA | Q9NR56 | TR-FRET MBNL1-His/biotin-(CUG)12 binding, 665/545 ratio | Potency, µM (titrated, usually from 57.5 µM), without a hit: top-dose activity change, negative = inhibition, hits mostly inhibitors | hit rate 0.036% among 280,000; active means well fitted inhibition curve with a large enough effect in the signal ratio, with a control signal flat, not every such curve was filed as active; inconclusive means small, poorly fitted or top-dose-only effect, or effect the other way, or a change in a side signal; inactive means no such curve, though single readings can be large or run the other way; the % refers to the signal ratio; further: on the % scale 0 is the no-effect control and ±100 the full control effect
Target sequence (Q9NR56 whole entry, looked up): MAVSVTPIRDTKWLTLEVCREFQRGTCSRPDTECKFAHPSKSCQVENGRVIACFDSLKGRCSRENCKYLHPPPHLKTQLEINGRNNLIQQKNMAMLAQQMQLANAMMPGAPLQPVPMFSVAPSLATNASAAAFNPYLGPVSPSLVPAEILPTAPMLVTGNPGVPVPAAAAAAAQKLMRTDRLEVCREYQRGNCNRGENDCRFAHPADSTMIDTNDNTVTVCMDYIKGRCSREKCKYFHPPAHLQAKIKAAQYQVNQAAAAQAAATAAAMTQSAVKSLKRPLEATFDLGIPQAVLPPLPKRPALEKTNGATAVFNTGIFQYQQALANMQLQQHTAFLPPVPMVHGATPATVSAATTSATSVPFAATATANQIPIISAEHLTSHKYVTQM
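Ratiometric TR-FRET (665 over 545 nm, excitation 340 nm) tracks disruption of MBNL1-His/biotin-(CUG)12 complex after 60 min at room temperature, with compounds at 92 nM to 58 uM final.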
TDP-43 yeast inh – inhibitors of TDP-43 toxicity in yeast | TDP-43 expressing yeast growth rescue, BacTiter-Glo, 24 h | Potency, µM (doses to about 46.1 µM), inactives show top-dose growth rescue (activation), actives largely listed as activators | hit rate 1.8% among 410,000; further: % of control where 0% means no effect; nearly all actives have a fitted effect of over 50% in size
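Growth rescue of TDP-43-toxic yeast measured as ATP luminescence (BacTiter-Glo). Cells grown to mid-log in raffinose, induced in galactose at OD600=0.02, exposed to compound 24 hr at 30 deg C.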
FUS yeast rescue – rescues growth of FUS-expressing yeast; S. cerevisiae FUS-expressing, growth rescue, OD600, 24 h; Potency, µM (doses to about 76.6 µM), most hits filed as activators; hit rate 0.24% among 390,000; AID 1347120;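 further: plate controls were DMSO vehicle for no effect and reference control for full effect; nearly all actives have a fitted effect of over 55% in size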
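Steps: raffinose overnight preculture; dilution to OD 0.005 in 2% galactose minimal medium; compound addition (concentration series); 24hr at 30C, 99% humidity; absorbance read at 600 nm.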
Abeta rescue – compounds reversing amyloid beta toxicity in yeast | yeast expressing A-beta42, growth rescue, OD600, 48 h; response scale: 0% DMSO, 100% iron-clioquinol control | Potency, µM (highest dose often 46.1 µM), actives largely listed as activators | hit rate 0.063% among 410,000 | AID 1347071; further: nearly all actives have a fitted effect of over 55% in size
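Growth rescue measured by 600 nm absorbance after 48 h yeast culture at 30 C with compound. Values normalized between DMSO and an equimolar ferric chloride plus clioquinol control.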
Active calls of the source: *; i = inactive; ? = inconclusive; / = no result shown; [ ] = remark or other dose. Rows were chosen to be rich in hits. Some 2% of all compounds tested hit in one or more screens of this group. Unless noted, the call rests on the fitted dose curve; in most records, active means well fitted curve in the direction sought with a large enough effect; inconclusive means small, poorly fitted or top-dose-only effect, or another doubt; inactive means no such curve, though single readings can be large; an effect the other way counts as inactive or inconclusive. Potency means the concentration at half of the fitted maximal effect.

SMILES | GRP78 ERSR act | aSyn yeast inh | MBNL1 CUG block | TDP-43 yeast inh | FUS yeast rescue | Abeta rescue
COC(=O)c1ccc(C2Nc3c(C)cccc3-c3cc(C)nn32)cc1 (configuration not stated) | -1% | / | / | 13µM* | ? | i
CCOc1ccc(/C=N/n2c(-c3n[nH]c4c3CCC4)n[nH]c2=S)cc1 | / | / | / | / | i | /
O=C1OC(/C(=C\NCc2ccccc2)[N+](=O)[O-])c2ccccc21 (configuration not stated) | -4% | 11% | 6% | 0% | i | i
CCOC(=O)N1C(=O)C[C@](Sc2ccc(OC)cc2)(C(=O)N2CCOCC2)[C@H]1c1ccc(OC)cc1 | / | / | / | / | i | /
O=C(CN1C(=O)C2CCCCN2C(=O)c2ccccc21)N1CCCC1 (configuration not stated) | / | / | / | / | i | /
CC(O)(c1ccc(F)c(F)c1)c1nc(/C=C/c2ccccc2)cs1 (configuration not stated) | -5% | -59% | / | -78% | i | i
CC(=O)Nc1cc(-c2ccccc2N(C)C)cn2c(-c3cccc(C(F)(F)F)c3)cnc12 | ? | ? | / | 25µM* | 32µM* | i
O=C(Nc1ccccc1)c1cc(C2CCCCN2C(=O)CCCc2ccccc2)on1 (configuration not stated) | -2% | 13% | / | 0% | ? | i
COc1ccc(-c2nc(C)c(CCNS(=O)(=O)c3cc(C)c(C)cc3C)s2)cc1 | 0% | 18% | / | ? | ? | i
CCCS(=O)(=O)NCc1c(C)ncc2c1CCN(C(=O)/C=C/c1cccc(Cl)c1)C2 | 2% | / | / | / | / | /
CCOC(=O)[C@]12CCCC=C1N(Cc1ccc(OC)cc1)C(=O)[C@@H]2CC(=O)NCC12CC3CC(CC(C3)C1)C2 | / | / | / | / | 18µM* | /
Fc1ccc2cnc(-c3ccccc3)c(-c3ccc(C(F)(F)F)cc3)c2c1 | 5% | -15% | / | 48% | i | i
O=C(Nc1ccccn1)c1ccc(COc2ccccc2Cl)o1 | 4% | -9% | -5% | 22µM* | i | i
O=S(=O)(c1ccc(Cl)cc1)N1CCCC1c1nc(-c2ccc(Cl)cc2)no1 (configuration not stated) | 0% | 19% | -1% | -4% | i | i
c1ccc(C2Nc3ccccc3C3OCCCC23)cc1 (configuration not stated) | 6% | -34% | -2% | 11µM* | i | i
O=[N+]([O-])c1ccc(O)c(/C=N/Nc2ccccn2)c1 | ? | 0.89µM* | 2% | -92% | i | i
COc1ccc2c(c1)CC=C1C2CCC2(C)C(=O)C(=NO)CC12 (configuration not stated) | 5% | 6% | / | 11µM* | i | i
COc1ccccc1C(=O)OCc1cc(=O)n2ccsc2n1 | 3% | 12% | / | 16µM* | i | i
Cc1nn(-c2ccccc2)c(Cl)c1CN(C(=O)CCl)c1ccc(Cl)cc1 | -14% | -35% | / | 20µM* | / | i
CC(C)(C)c1cc2nc(NCc3cccc(Cl)c3)ccn2n1 | 0% | ? | / | 25µM* | i | ?
COC(=O)C1CCN(Cc2ccc3c(c2)CN(C(=O)C2Cc4ccccc4O2)CCO3)CC1 (configuration not stated) | -7% | / | / | / | / | /
CN1CCCCC1C(=O)N1CCC(Oc2cccc(CN3CCN(c4ccccn4)CC3)c2)CC1 (configuration not stated) | -4% | / | / | / | / | /
CCOc1ccc(C(=O)OC(C)C(=O)N2CCN(Cc3ccccc3)CC2)cc1 (configuration not stated) | -4% | -2% | / | 3.2µM* | i | i
O=C1Cc2cc([N+](=O)[O-])ccc2N1c1c(Cl)cccc1Cl | -1% | 3% | 29% | 20µM* | i | i
O=C(NCC1CCC2(CCN(Cc3cccn3-c3ccc(Cl)cn3)CC2)O1)c1ccccc1 (configuration not stated) | -6% | / | / | / | / | /
SMILES | GRP78 ERSR act | aSyn yeast inh | MBNL1 CUG block | TDP-43 yeast inh | FUS yeast rescue | Abeta rescue
CCCCC1CN(CCNC(=O)c2ccccn2)Cc2ccccc2O1 (configuration not stated) | -2% | / | / | / | / | /
CC(=O)Nc1nc(-c2ccc(Cl)cc2)ns1 | 0% | -18% | 4%[11.5 µM] | 13µM* | / | i
CCn1c(SCC(=O)N2CCN(c3ccccc3)CC2)nc2c(c1=O)SC(C)C2 (configuration not stated) | -3% | -26% | -11% | 20% | i | i
O=C(Nc1cccc(-c2nc3ncccc3o2)c1)c1ccccc1 | 0% | 0% | 4% | 16µM* | i | i
C=CCn1c(C)cc(C(=O)COC(=O)c2cncc(Br)c2)c1C | 6% | 19% | / | 20µM* | i | i
COc1cc2nc(N3CCCC(O)C3)c(CNCc3ccccc3C(F)(F)F)cc2c(OC)c1OC (configuration not stated) | -4% | / | / | / | / | /
CNc1ncnc(Sc2ccc(Cl)cc2)c1[N+](=O)[O-] | -5% | -4% | 20% | -6% | i | i
CN(C)/[N+]([O-])=N/Oc1ccc([N+](=O)[O-])cn1 | -1% | 0% | / | / | / | /
O=C(Nc1nc(-c2cccs2)c(C(=O)C(F)(F)F)s1)c1ccco1 | 1% | 6% | 129% | 14µM* | i | i
COC(=O)c1sccc1S(=O)(=O)N1CCN(c2cccc(C)c2)C(C)C1 (configuration not stated) | -1% | / | / | 14µM* | i | i
O=C(N[C@H]1C[C@@H]2O[C@H](CO)CC[C@@H]2O[C@@H]1CCc1ccc(-c2cccnc2)cc1)c1cccc(F)c1 | / | / | / | / | i | /
CCCCCN1CCCCC(NC(=O)c2ccc3ccccc3c2)C1=O (configuration not stated) | / | / | / | / | i | /
CCOC(=O)Nc1ccc2c(c1)C(=NNC(=S)NC)c1ccccc1-2 | 2% | -12% | / | 25µM* | i | i
CCCC1(c2ccccc2)NC(=O)N(CC(=O)c2[nH]c(C)c(C(=O)OCC)c2C)C1=O (configuration not stated) | -4% | -3% | -9% | 12% | 22µM* | i
Cc1ccccc1OCC(=O)Nc1ccc2[nH]ncc2c1 | 1% | 9% | 1% | 13µM* | i | i
CCOc1cc(C)c(Cl)cc1S(=O)(=O)NCc1ccc2c(c1)OCO2 | -2% | 11% | 4% | 14µM* | i | i
Cc1ccc(-c2cc(-c3nnc(SCC(=O)Nc4ccccc4-c4ccccc4)n3N)[nH]n2)cc1 | / | / | / | / | 18µM* | /
O=C(C1CCCN(S(=O)(=O)c2cccc3nonc23)C1)N1CCN(c2ccccc2Cl)CC1 (configuration not stated) | -1% | 25% | ? | 35µM* | i | i
C=C(c1ccc2nc(NC(=O)OC)[nH]c2c1)c1cccs1 | 0% | 10% | / | 20µM* | / | i
COc1ccc(N(CCN2C(=O)c3ccccc3C2=O)C(=O)c2cccc([N+](=O)[O-])c2)cc1 | -5% | 14% | 36% | 11µM* | i | i

Screens as filed in PubChem.
